The values that follow come from the supplement of paper PMC11417369.

In all, about 25,000 sequences were measured (“ln(normalized median fluorescence intensity)”: median about 6.7, highest 2% from about 10 on). The entries come from a sample that favours the highest values as a whole.

For the assay, the system named is PfHDP1 homeodomain (GST-tagged). As to the kind of experiment: gcPBM binding intensity (ln(normalized median fluorescence intensity)); higher = stronger DNA binding. The method in brief:
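GST-tagged P. falciparum DNA-binding domains, expressed in E. coli (about 25 μg on average), were applied for 1 h to an Agilent 4 × 180k array of primer-extended double-stranded 36-bp intergenic genomic probes plus negative controls. The binding buffer was 1× PBS with 1% milk, 0.2 mg/ml BSA, 0.5% salmon testes DNA and 0.03% Triton X-100. Bound protein was detected with Alexa488 anti-GST antibody and scanned at 488 nm. Binding intensity is the highest Masliner-normalised natural-log median intensity across replicate spots of either probe orientation.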
For the sequence “TATGGAAGAAAATATACACACAAAAAAAAAAAATGT [CACACA_site1486]”, the “gcPBM binding intensity (ln)” value came out at 6.58.
Consider “TATCTTACTTTTTGCACACACTAATATTATTGTTTA [CACACA_site4990]”, for which the “gcPBM binding intensity (ln)” value was 11.1.
With “ATTTCGTAATTTATATCACACACATATATATATAAT [CACACA_site9021]” the figure was 6.84.
Take “TTTTTATATATATGTATAAATATTTTTTCTATTTAT [XGTACX_negctrl_site606]”: the “gcPBM binding intensity (ln)” value is 6.46.
The same measure for “AATATGAAATATATTACACACATTTATATGTTGAAA [CACACA_site1427]”: 6.31.
On to “AAAGTAGGCTTATATGCACACTTTGAAATATTATAA [CACACA_site5117]”, for which the “gcPBM binding intensity (ln)” value came out at 9.77.
For the sequence “AAAAAATTATACCTTTGTACATAAATAAAATATTAT [XGTACX_site418]”, the “gcPBM binding intensity (ln)” value came out at 6.23.
The same measure for “TCTTTCCTTATTAAAACACACAAATACATTATTTAA [CACACA_site2147]”: 6.7; for “TAATTTCTTATGTAGTGTACAAATAATATATGATAT [XGTACX_site597]”: 6.39; for “TATATATCTTTATGCACACACAAAGAAAATTTTCCT [CACACA_site7366]”: 10.5.
For “GGAGGTTGTTATAAAAGTACAAAAAGTTGCAATTTT [XGTACX_site7351]”, the “gcPBM binding intensity (ln)” value turned out to be 10.7.
With “TATATAATATATAAATGTACTTTTGTCTTATATGAA [XGTACX_site7211]” the figure was 6.32; with “ATATATAAACTGAAGGGTACAATGAAAAAAGAACTT [XGTACX_site7219]”, 6.81; with “TTAATATTCCAGCTTTGTACATATATATATTATAAA [XGTACX_site7954]”, 6.6.
With “ATTAAAAAAAAAAAAAAAAAAAAAAAAAAAAAAAAA [CACACA_negctrl_site1060]” the figure was 6.3; with “TTTTTTTTTTTTTTTGTGCACAATATAATTTTTAAT [GTGCAC_site9747]”, 10.8; with “TGTAGTCTGGAGAAAAGTACATAGTATCTGATAACC [XGTACX_site2018]”, 6.4.
With “TATATTAAAAAAAAATGTACACATATATATATATAT [XGTACX_site4524]” the figure was 9.21; with “TTTGAAAAGTTGAAATGTACACATTTACACATATTT [XGTACX_site1641]”, 6.24.
Turning to “GATTTATACAAATATGTACACACTAATTATATATTA [CACACA_site8045]”, the “gcPBM binding intensity (ln)” value was found to be 6.9.
For the sequence TGTTAAAATTATTTGGTGCACTTGTTTTACCTTATT, the “gcPBM binding intensity (ln)” value came to 9.92.
The same measure for “TGAACTCATAGGAAAACACACATATGGGTAATATAT [CACACA_site187]”: 6.78; for “ATATATATATATAAATGTACATTTTTCAATAGTTTT [XGTACX_site7449]”: 8.98; for “CATGCTACATCTTATTGTACTTATCTAATGTTAGTA [XGTACX_site1863]”: 6.75.
The same measure for “ATATTTAAACGATGGTGTACATATATTACAAGTTGT [XGTACX_site1743]”: 7.03.
With “AAGGTGGGAAAAAATAGTACACAACAAAAATGTATG [XGTACX_site8741]” the figure was 6.64; with “TTTTGTTTATGTGTGCATTATATTATATTTTTTATT [TGCATGCA_negctrl_site146]”, 10.2.
Take “TGAACTCATAGGAAAACACACATATGTGCAATATAT [CACACA_site6231]”: the “gcPBM binding intensity (ln)” value came out at 11.3.
On to “GTACACTAATTATGTGCACACAAATTAAAGGTCTAC [CACACA_site146]”, for which the “gcPBM binding intensity (ln)” value turned out to be 11.
With “TGTTGTAAATTAAAGACATGCACGTGAGAAAATATA [TGCATGCA_site285]” the figure was 11; with “ATAAATACATATGTGTGTACACATTATATATATATA [XGTACX_site1486]”, 9.17.
Regarding “AGACTATCATTTTTTTAACACACAAAAAAAATAAAA [CACACA_site9173]”, the “gcPBM binding intensity (ln)” value worked out at 6.35.
On to “TAATTTTTCCTTTTTGCACACATTAACGTCGACGAA [CACACA_site4025]”, for which the “gcPBM binding intensity (ln)” value worked out at 10.8.
Turning to “ATCAAAATTGTCATTACACACCTTTATTTTTAGAAT [CACACA_site1813]”, the “gcPBM binding intensity (ln)” value stood at 6.6.
With “TAACCTAAAATAACTACACACACATAAAAAAAAAAA [CACACA_site8807]”, the “gcPBM binding intensity (ln)” value was 6.58.
Turning to “ATAAATATTGGGTGCACACACATAATATATATATAT [CACACA_site2272]”, the “gcPBM binding intensity (ln)” value is 10.5.
With “TTTTTATATTTTACATGTACATAAATATATTATATA [XGTACX_site958]”, the “gcPBM binding intensity (ln)” value was found to be 6.46.
The same measure for “ATTTTTTTATTTTGTGCACACACATAAAAATATATA [CACACA_site762]”: 11.4.
On to “AGAAAGAAAATATATACACACAAAAAAAAATATATA [CACACA_site1412]”, for which the “gcPBM binding intensity (ln)” value amounted to 6.61.
Take “AAAAAATAAAAAGATACACACATATGTATAATATAC [CACACA_site1496]”: the “gcPBM binding intensity (ln)” value was 6.83.
The same measure for “ATTATATATATGTGCACACAAAAGATATATATATAT [CACACA_site5205]”: 11.1.
“AAATAATAAAAAAAATGTACACGTAAATATTATATT [XGTACX_site8125]”: the “gcPBM binding intensity (ln)” value was 6.99.
With “CCACGTATACGATGCACACGTATGCTTTATATATAG [CACACA_site4108]” the figure was 8.58; with “GAAATTTGTTATTGCACACAAATTTTTCTTTTTTTA [CACACA_site2339]”, 9.6.
The same measure for “TACTTTCAAAAGATCACACATATATATATATATATA [CACACA_site5630]”: 9.53; for “AAGATTAAACATTGCACACAAAAACATATTTTCTAT [CACACA_site530]”: 9.7.
On to “TCCGTATAATTTTGCACACGAATATAAATTTGATAA [CACACA_site136]”, for which the “gcPBM binding intensity (ln)” value worked out at 10.9.
The same measure for “ATTTTATGAAATGTTGCACACAAAAAACAACATGTT [CACACA_site8408]”: 9.69; for “ACACATAAATGAATAAATAAATAAATATAAATATAA [CACACA_negctrl_site1784]”: 6.21; for “CCTTATACGATATTATGTACGCATATGTGCATTTTT [XGTACX_site1570]”: 10.9.
With “ATTTTATTTTTGTGCACACTGATAAATTGAAAAGAG [CACACA_site2948]”, the “gcPBM binding intensity (ln)” value was found to be 11.1.
Regarding “TATAAAAAATAAAAAGTTTAATGAATATTTCTTTTA [TGCATGCA_negctrl_site379]”, the “gcPBM binding intensity (ln)” value stood at 5.53.
With “TTTATTAATAGACACACACACACACGCAAAATAAAA [CACACA_site6255]” the figure was 7.16; with “TTATGTTCTTAATGCACACTTATAAGTATCTTATAA [CACACA_site1394]”, 9.72; with “AAAAAAAAAAAAACTAGTACATATATATAGTATGAA [XGTACX_site6279]”, 6.33.
With ATGATATACTTGAGTGTGCACAAACTATTACTTACA the figure was 11; with “TATAAAAATAATATTACACACATGTAAAATGGGGGT [CACACA_site9071]”, 7.03; with “ATAATAATATTATTTTGTACATATGTGCTTATTTAT [XGTACX_site5540]”, 7.11.
The same measure for “AGGTGCAAAAATAAAACATGCAAAAATAAAAATGAA [TGCATGCA_site502]”: 10.7; for “TACCAAAAAAAAAAAAATAAAAATAAAAAAAAAAAT [CACACA_negctrl_site1714]”: 6.27; for “AAAAAAATTAATGTGTGTACTTAGATATAATGTTTA [XGTACX_site8862]”: 6.43.
With “TTTGATCGATGGATTTAACACACAAAAAAAAAAAAA [CACACA_site9279]”, the “gcPBM binding intensity (ln)” value amounted to 6.32.
For “AAAATATAAATTCATGTGCACATATATATTTTGTTA [GTGCAC_site9782]”, the “gcPBM binding intensity (ln)” value was 10.7.
The same measure for “TATACATACTCACCCACACACAAAAAAAAAAAAAAA [CACACA_site862]”: 6.43; for “AAAATATAATATAATGCACACATAAAAAAAAAATCA [CACACA_site7922]”: 10.2; for “AATGTCATGATACATACACACACATACACATACACA [CACACA_site8665]”: 6.98.
With “TTTTTTTTGTTCATTGTGCACATTGCTTGCATGGAA [GTGCAC_site9693]” the figure was 10.8; with “TATATAACATATGGGACACACATGCAACTGTTATAT [CACACA_site3792]”, 6.89.
The same measure for “TTACTTGTTTATTTTTTTTTTTTTTTTTTTTTTGTT [TGCATGCA_negctrl_site103]”: 5.62.
As for “TTAACTTTTTTATATGCACACATAAACAAGGATATA [CACACA_site8932]”, the “gcPBM binding intensity (ln)” value turned out to be 10.1.
The same measure for TCCTATATCACAAATGTGCACAGAAAAAAAAAATAT: 11.
In the case of “GGTATTTTCACATATAGTACACAAAAATAAAATAAA [XGTACX_site2139]”, the “gcPBM binding intensity (ln)” value stood at 6.68.
With “TAAAACTTATACAAATGTACAAATATATATATATAT [XGTACX_site4661]” the figure was 9.19.
As to “AAAATACATAAACACACACACACACCGATATATATA [CACACA_site9186]”, the “gcPBM binding intensity (ln)” value stood at 7.14.
Regarding “GTATGTGTATGTGTATGTACATATGTATGTATAAAA [XGTACX_site8191]”, the “gcPBM binding intensity (ln)” value was determined as 8.13.
As to “AATAAAAAAATATATTGTACTAATAATTATATGTTT [XGTACX_site2246]”, the “gcPBM binding intensity (ln)” value was 6.47.
For the sequence TTAATATATTATCTGGTGCATAAACACGTTATACCT, the “gcPBM binding intensity (ln)” value was 10.6.
Regarding “TAATTCACATTTTATACACACATTCGAACCTTTTTT [CACACA_site3341]”, the “gcPBM binding intensity (ln)” value was 6.88.
As for “TTTTTTTTTTATTTTGCACACTTCTAATTTAGTTCT [CACACA_site5828]”, the “gcPBM binding intensity (ln)” value is 10.7.
“AAATATTTATAAATTGCACACAAATAATAACATTAT [CACACA_site8737]”: the “gcPBM binding intensity (ln)” value stood at 10.2.
As for “ATATGTATGTATTTATTATTGTGCATTGTATTTATA [CACACA_negctrl_site664]”, the “gcPBM binding intensity (ln)” value came to 10.3.
Turning to “TATTATTGTCTTTCAAAAAAAAAAAAAAAAAAAAAA [CACACA_negctrl_site1242]”, the “gcPBM binding intensity (ln)” value was 6.11.
“ATGACTCTCAAGTTTGCACACATTTATATTTTTTAA [CACACA_site2605]”: the “gcPBM binding intensity (ln)” value amounted to 10.5.
The same measure for “TTTTATATAAATATCACACACACACGCATGTTTTAA [CACACA_site6187]”: 6.71; for “GGATGCACACAAAAGGGTACATAAGAAAAAAACAGG [XGTACX_site8570]”: 9.42; for “TAATATACTTAATACACACACGAATATTTATAAATA [CACACA_site6675]”: 6.97.
The same measure for “GACAAATAATAAAAGGTGCATTATACTTAACAAAAA [GTGCAC_site9624]”: 9.69; for “AATATATATATGTGTACACATCCAAAATAGGCATAC [CACACA_site5705]”: 7.59; for “TTTTTTTAACGGTGTGCACACAATATACAGAAAAAA [CACACA_site1415]”: 11.1.
